# Assay outcomes as filed in PubChem BioAssay.
# Compounds with a hit are over-represented: about 0.95% of the library has one in this group of screens.
# Fluorescein autfl: fluorescein region autofluorescence; actives 0.91% (n = 59,000); Compound autofluorescence, 480/540 nm, fluorescein-equivalent; stronger effect = higher value; AID 593; max fluorescein-equivalent concentration, M; in the data active means max fluorescein-equivalent concentration above about 10 nM; inconclusive means between about 1.1 nM and that limit
#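 In this qHTS profile, compound fluorescence was measured with a 480 nm/540 nm filter pair following a 15-min room-temperature incubation in 100 mM Tris (pH 8.0). A six-point fluorescein series on each plate served for normalization.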
# Resorufin autofl: compounds fluorescent in resorufin spectral region; Compound fluorescence, resorufin region 547/598 nm, buffer; stronger effect = higher value; max dye-equivalent concentration, M; actives 0.04% (n = 59,000); AID 588
#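 Compounds in 100 mM Tris buffer, pH 8.0, incubated 15 min at room temperature, then read with 547 nm excitation and 598 nm emission filters. Fluorescence was converted to dye-equivalent concentration using an on-plate six-point resorufin standard curve.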
# TexasRed autofl: compound fluoresces in the Texas Red spectral region. Compound fluorescence, Texas Red channel, 547/618 nm; stronger effect = higher value. max dye-equivalent concentration, M. actives 0.06% (n = 59,000); in the data active means max dye-equivalent concentration above about 10 nM; inconclusive means between about 1.1 nM and that limit
#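 Texas Red-region profiling: compounds in 100 mM Tris pH 8.0 were read at 547/618 nm after 15 min at room temperature. Intensities were normalized against a six-point Texas Red standard series to give dye-equivalent concentration.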
# A488 autofl: A488 region autofluorescence; actives 0.1% (n = 59,000); max dye equivalency, M; compound autofluorescence, A488 spectral region, dye equivalency; Compound Type: qHTS ECL - MLSMR
#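 Autofluorescence read at ex 480/em 540 nm after 15 min RT in 100 mM Tris pH 8.0; compound signal normalized to A488 standard series on each plate, reported as dye-equivalent concentration at each test concentration.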
# Rhodamine fluor: rhodamine region autofluorescence. Rhodamine-region fluorescence, 547/598 nm, Tris buffer; stronger effect = higher value. max dye-equivalent concentration, M. actives 0.05% (n = 59,000). AID 594; in the data active means max dye-equivalent concentration above about 11 nM; inconclusive means between about 1.1 nM and that limit
#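 Intensities are converted to rhodamine-equivalent concentration using a six-point rhodamine standard on each plate. Compounds sit 15 min at room temperature in 100 mM Tris buffer, pH 8.0; read uses the 547/598 nm excitation/emission pair.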
# A647 fluor: compound autofluorescence in A647 spectral region; Compound fluorescence, A647 channel (570/671 nm), Tris buffer; max dye-equivalent concentration, M; 59,000 tested, under 10 active; AID 592
#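 Fluorescence read (570 nm ex, 671 nm em) after 15 min RT incubation of compounds in 100 mM Tris buffer, pH 8.0; values expressed as dye-equivalent concentration against a six-point A647 standard series on each plate.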
# Numbers stand for hits; . = inactive; ? = inconclusive; ! = a repeat was not active. Unless noted, how the calls were made is not given here.
SMILES,Fluorescein autfl,Resorufin autofl,TexasRed autofl,A488 autofl,Rhodamine fluor,A647 fluor
CN1C(C(=O)Nc2ccccn2)=C(O)c2ccccc2S1(=O)=O,1.22e-08M!,.,.,.,.,.
O=C(c1ccc(N2C(=O)C3CC=C(Cl)CC3C2=O)cc1)N1CCCCC1 (stereo not drawn),.,.,.,.,.,.
O=C(O)[C@H]([C@H]1NCCS1)N1Cc2ccccc2C1,.,.,.,.,.,.
Cc1ccc(/C=c2\sc3nc(-c4ccco4)nn3c2=O)o1,1.5e-08M,.,.,.,.,.
COc1ccc(-n2c(=O)c(CCc3ccccc3)nc3cnc(N4CCN(C)CC4)nc32)cc1,1.22e-08M,.,.,.,.,.
CC1CCN(c2nc3ccccc3nc2C(C#N)C(=O)NC2CCCCC2)CC1 (stereo not drawn),1.43e-08M,.,.,.,.,.
FC(F)(F)c1nc2ncc(Cl)cc2[nH]1,.,.,.,.,.,.
CN1C[C@H](C(=O)N[C@]2(C)O[C@@]3(O)[C@H]4CCCN4C(=O)[C@@H](Cc4ccccc4)N3C2=O)C[C@H]2c3cccc4[nH]cc(c34)C[C@@H]21,?,.,.,.,.,.
CC(=O)N1CCN(c2ccc(N=Cc3c(O)n(Cc4ccccc4)c(=O)[nH]c3=O)cc2)CC1,1.9e-08M,.,.,.,.,.
CCN(CC)c1ccc(C=N/C(C#N)=C(\N)C#N)cc1,5.03e-07M,.,?,2.56e-08M,?,.
CC(=O)c1c(C)[nH]c(C(=O)CSc2nc3ccccc3c(=O)n2CCCN2CCOCC2)c1C,?,.,?,.,.,.
CN1CCc2c(sc3c2C(=O)NC(c2ccc4c(c2)OCO4)N3)C1 (stereo not drawn),?,.,?,.,.,.
COc1cc(N2C(=O)NC3CC2(C)Oc2ccccc23)cc(OC)c1OC (stereo not drawn),.,.,.,.,.,.
COc1cccc(N2C(=O)C3CC=C(Cl)CC3C2=O)c1 (stereo not drawn),1.5e-08M,.,.,.,.,.
CCN(CC)CCCn1c(=S)[nH]c2ccccc2c1=O,.,.,.,.,.,.
CCOc1cccc(C2C(C(=O)c3ccc(C)o3)=C(O)C(=O)N2c2nccs2)c1 (stereo not drawn),4.33e-08M,.,.,?,.,.
CCOC(=O)c1csc(NC(=O)CSc2nnnn2-c2ccc(OCC)cc2)n1,2.29e-08M,.,.,.,.,.
Cc1c(N=Cc2ccc(Cl)o2)c(=O)n(-c2ccccc2)n1C,?,.,.,.,.,.
COC(=O)c1ccc2c(c1)SC1=C(CCCC1=O)N2,5.27e-08M,1.86e-08M,2.13e-08M,?,2e-08M,.
Cc1ccc(S(=O)(=O)N2CCC(C(=O)Nc3nnc(C4CCCC4)s3)CC2)cc1,1.19e-08M,.,.,.,.,.
c1ccc(B2OC[C@@H]3OB(c4ccccc4)O[C@H]([C@@H]4COB(c5ccccc5)O4)[C@@H]3O2)cc1,.,.,.,.,.,.
CC(=Nc1cccc(O)c1)c1sc2ccccc2c1O,1.91e-08M,.,.,.,.,.
COc1ccc2nc(N3CCC(O)CC3)c(C#N)cc2c1,2.31e-08M,.,.,.,.,.
CCCCCCNC(=O)C(C#N)c1nc2ccccc2nc1N1CCOCC1 (stereo not drawn),4.12e-07M,.,.,3.02e-08M,.,.
Cn1c(=O)[nH]c2cc(Cl)cnc21,1.79e-08M,.,.,.,.,.
SMILES,Fluorescein autfl,Resorufin autofl,TexasRed autofl,A488 autofl,Rhodamine fluor,A647 fluor
CN1CCC[C@H](C(=O)OCC(=O)[C@]2(O)CC[C@@H]3[C@H]4CCC5=CC(=O)CC[C@@]5(C)[C@H]4[C@@H](O)C[C@]32C)C1,?,.,.,.,.,.
CN1CC=C2C(C#N)=C(N)C(C#N)(C#N)C(Cc3ccccc3)C2C1 (stereo not drawn),3.71e-08M,.,?,?,.,.
CC(=O)O[C@@H]1[C@H]([N+]2(C)CCCCC2)C[C@@H]2[C@@H]3CC[C@@H]4C[C@@H](OC(C)=O)[C@H]([N+]5(C)CCCCC5)C[C@@]4(C)[C@H]3CC[C@]21C,?,.,?,.,.,.
C=CCn1c(/N=C/c2ccc(N(C)C)cc2)nc2ccccc21,2.07e-08M,.,.,.,.,.
CCCCCCOC(=O)C(C#N)c1nc2ccccc2nc1N1CCOCC1 (stereo not drawn),?,.,.,.,.,.
C=Cc1c(C)c2cc3[nH]c(cc4nc(cc5nc(cc1[nH]2)C(C)=C5CCC(=O)O)C(CCC(=O)O)=C4C)c(C)c3C=C,?,.,1.01e-08M,.,.,.
COc1c2c(nc3ccccc13)O[C@@H]([C@@](C)(O)CO)C2,.,.,?,.,.,.
COc1ccc(S(=O)(=O)C(C#N)c2nc3ccccc3nc2N2CCCCC2)cc1 (stereo not drawn),?,.,.,.,.,.
COc1ccc(CNC(=O)C(C#N)c2nc3ccccc3nc2N2CCN(C)CC2)cc1 (stereo not drawn),.,.,.,.,.,.
CCN(CC)c1ccc2cc(-c3nnc(-c4ccncc4)o3)c(=O)oc2c1,1.02e-06M,.,.,4.76e-08M,.,.
COc1ccccc1/C=c1\sc2nc(-c3ccncc3)nn2c1=O,1.49e-08M,.,.,.,.,.
CC1CN(c2nc3ccccc3nc2C(C#N)C(=O)NCc2ccc3c(c2)OCO3)CC(C)O1 (stereo not drawn),1.14e-07M,.,.,?,.,.
CC(=O)c1c(O)c(C)c(O)c2c1OC1=CC(=O)[C@H](C(C)=O)C(=O)[C@]12C,.,.,.,.,.,.
CCN(CC)c1ccc2c(c1)C(=O)N(C)C2=O,1.13e-08M,.,?,.,.,.
CCCCNC(=O)C(C#N)c1nc2ccccc2nc1N1CCN(Cc2ccc3c(c2)OCO3)CC1 (stereo not drawn),?,.,.,.,.,.
CCn1nc(C)c(/C=C2\CCCC3=C2OC(N)=C(C#N)C3c2c(C)nn(CC)c2C)c1C (stereo not drawn),2.42e-08M,.,.,.,.,.
Clc1ccc([C@@H](c2ccccc2Cl)C(Cl)Cl)cc1,.,.,?,.,.,.
CN(C)c1ccc(/C=C/C(O)=C2/C(=O)N(C)C3(C)CC2c2ccccc2O3)cc1 (stereo not drawn),1.6e-08M,.,.,.,.,.
CC(=O)[C@]1(O)CC[C@@H]2[C@H]3C[C@@H](C)C4=CC(=O)CC[C@@]4(C)[C@H]3[C@@H](O)C[C@]21C,.,.,?,.,.,.
COC(=O)c1ccc(C2/C(=C(/O)c3ccc(OC)cc3)C(=O)C(=O)N2c2cc(C)on2)cc1 (stereo not drawn),1.02e-08M,.,.,.,.,.
